# Records with an inconclusive call do not appear. Unmarked numbers belong to inactive results. Active and inactive are the calls of the source. Calls come from the whole dose curve; as a rule, active = well fitted inhibition curve with a large enough effect in the repeat runs; inconclusive = weak or mixed curves, or effect the other way; inactive = no such curve, though single readings can be large or run the other way.
# Target: Androgen receptor (Homo sapiens) (UniProt P10275)
# Test: qHTS assay to identify small molecule antagonists of the androgen receptor (AR) signaling pathway using the MDA cell line (AID 743042; note: nearly all actives have a fitted effect of over 55% in size)
# Details: MDA-kb2 AR-luc, MMTV luciferase, R1881 antagonist, 16 h; series mostly up to 70.3 µM; activity change, negative = inhibition: at the top concentration
# Text: U.S. Tox21 Program National Center for Advancing Translational Sciences [NCATS] NIH Chemical Genomics Center [NCGC] U.S. Environmental Protection Agency [EPA] National Institutes of Environmental Health Sciences [NIEHS] National Toxicology Program [NTP] U.S. Food and Drug Administration [FDA] Tox21 Assay Overview: Androgen receptor (AR), a nuclear hormone receptor, plays a critical role in AR-dependent prostate cancer and other androgen related diseases. Endocrine disrupting chemicals (EDCs) and their interactions with steroid hormone receptors like AR may cause disruption of normal endocrine function as well as interfere with metabolic homeostasis, reproduction, developmental and behavioral functions. To identify the compounds that inhibit AR signaling, MDA-kb2 AR-luc cell line (from ATCC, deposited by Wilson et al.) was used to screen the Tox21 10K compound library. MDA-kb2 AR-luc cell line is human breast carcinoma cell line that was stably transfected with a luciferase reporter gene under control of the MMTV promoter containing response elements for both androgen receptor (AR) and glucocorticoid receptor (GR).
# Tox21 Assay Protocol Summary: MDA-kb2 cells were dispensed at 3,000 cells/4 uL/well of culture medium into white wall/solid-bottom 1536-well plates using a Multidrop Combi (ThermoFisher Scientific, Waltham, MA) dispenser. After the assay plates were incubated at a 37C and 0% CO2 for 5 hr, 23 nL of compounds dissolved in DMSO, positive controls or DMSO only was transferred to the assay plate by a Pintool station (Kalypsys, San Diego, CA), followed by addition of 1 uL of agonist (R1881) in culture medium using a Bioraptr Flying Reagent Dispenser (FRD) workstation (Beckman Coulter, Indianapolis, IN, USA). The plates were incubated at a 37C and 0% CO2 for 16 h. After 15.5 h incubation, 1uL of CellTiter-Fluor reagent (Promega, Madison, WI) was added using a Bioraptr FRD to each plate for measuring cytotoxicity. The fluorescence intensity was quantified on a ViewLux plate reader (PerkinElmer, Shelton, CT) following 30 min incubation at 37C and 0% CO2. For measuring luciferase reporter gene activity, 4 uL of ONE-Glo reagent (Promega) was added to each plate using a Bioraptr FRD and luminescence was quantified on a ViewLux (PerkinElmer) plate reader after 30 min incubation at room temperature.
# % is set by controls: 0 for no effect and ±100 for the full control effect.
# Chain of Androgen receptor (Homo sapiens) (P10275 whole entry, looked up): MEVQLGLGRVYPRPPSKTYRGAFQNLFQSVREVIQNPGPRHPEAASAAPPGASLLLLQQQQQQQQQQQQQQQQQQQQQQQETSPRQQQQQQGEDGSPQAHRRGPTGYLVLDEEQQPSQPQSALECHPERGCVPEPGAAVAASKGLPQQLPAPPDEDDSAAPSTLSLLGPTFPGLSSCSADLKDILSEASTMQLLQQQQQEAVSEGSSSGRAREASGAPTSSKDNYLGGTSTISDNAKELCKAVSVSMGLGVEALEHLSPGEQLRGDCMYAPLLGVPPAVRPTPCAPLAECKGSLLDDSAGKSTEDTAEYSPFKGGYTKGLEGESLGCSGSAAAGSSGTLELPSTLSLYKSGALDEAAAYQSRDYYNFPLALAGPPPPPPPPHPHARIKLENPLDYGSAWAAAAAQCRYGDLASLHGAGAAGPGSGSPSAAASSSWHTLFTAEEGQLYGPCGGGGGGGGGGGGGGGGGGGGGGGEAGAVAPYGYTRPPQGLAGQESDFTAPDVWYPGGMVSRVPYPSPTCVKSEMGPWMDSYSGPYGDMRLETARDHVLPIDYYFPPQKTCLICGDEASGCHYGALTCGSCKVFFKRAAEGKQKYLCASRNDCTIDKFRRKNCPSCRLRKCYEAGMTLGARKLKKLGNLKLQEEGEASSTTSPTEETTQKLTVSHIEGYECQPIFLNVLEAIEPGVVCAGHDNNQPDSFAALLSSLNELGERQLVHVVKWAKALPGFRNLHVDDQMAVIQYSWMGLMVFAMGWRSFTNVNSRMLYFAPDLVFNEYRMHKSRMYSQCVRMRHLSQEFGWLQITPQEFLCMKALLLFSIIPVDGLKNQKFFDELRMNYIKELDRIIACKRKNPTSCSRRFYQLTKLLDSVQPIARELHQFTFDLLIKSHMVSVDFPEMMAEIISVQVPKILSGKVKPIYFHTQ
SMILES,"activity change, negative = inhibition",outcome
O=NN1CCCCC1,-18%,–
O=CNC(N1CCN(C(NC=O)C(Cl)(Cl)Cl)CC1)C(Cl)(Cl)Cl (configuration not stated),6.63%,–
c1cc2c(c(N3CCNCC3)c1)OCCO2,2.31%,–
CCCCOC(=O)c1ccccc1C(=O)O,2.02%,–
CC(C)(C)NCC(O)c1cc(Cl)c(N)c(Cl)c1 (configuration not stated),-0.31%,–
CC(COc1ccc(Oc2ccccc2)cc1)Oc1ccccn1 (configuration not stated),40.8%,–
CNC(=O)Oc1ccccc1C1OCCO1,1.02%,–
O=C(N[C@H]1CN2CCC1CC2)c1cc2ccoc2cn1,9.67%,–
COc1ccc2c(c1OC)CN1CCc3cc4c(cc3C1C2)OCO4 (configuration not stated),-13.8% [at 32.5 µM],–
Nc1c(Br)cc([N+](=O)[O-])cc1[N+](=O)[O-],1.36% [at 95 µM],–
O=C(CCCN1CCC(n2c(=O)[nH]c3ccccc32)CC1)c1ccc(F)cc1,-5.86% [at 32.5 µM],–
O=C(Nc1ccccc1)c1ccccc1I,10.4%,–
CCN(CC)C(C)C(=O)c1ccccc1 (configuration not stated),5.1%,–
O=C(O)c1ccc2[nH]cc(CCCCN3CC=C(c4ccccc4)CC3)c2c1,3.19%,–
CCC(C)(C)c1cc(-n2nc3ccccc3n2)c(O)c(C(C)(C)CC)c1,-20.8% [at 95 µM],–
N#CC(Cl)(Cl)Cl,2.31%,–
CC(Cl)(Cl)[N+](=O)[O-],3.51%,–
CCC(=O)c1ccccc1,9.97%,–
COc1cc(OC)nc(Oc2cccc(Oc3nc(OC)cc(OC)n3)c2C(=O)O)n1,11.7%,–

SMILES,"activity change, negative = inhibition",outcome
CNC(=O)Oc1c(C(C)(C)C)cc(C)cc1C(C)(C)C,7.47%,–
O=[N+]([O-])c1cccc2c([N+](=O)[O-])cccc12,2.19% [at 95 µM],–
C#C[C@]1(O)C=C[C@H]2[C@@H]3CCC4=CC(=O)CC[C@@H]4[C@H]3CC[C@@]21CC,59.8%,–
CCOP(=O)(OCC)OP(=O)(OCC)OCC,1.65%,–
CC(C)CC#N,7.89% [at 95 µM],–
Cc1cnc[nH]1,14.9%,–
CCCCCCI,12.4%,–
Cc1nc(N)nc(N)n1,0.585% [at 95 µM],–
CCOP(=S)(OCC)Oc1ncn(-c2ccccc2)n1,23.4%,–
CC1(C)COP(Oc2ccccc2)OC1,-7.11%,–
COC(=O)c1c(C(F)F)nc(C(F)(F)F)c(C2=NCCS2)c1CC(C)C,26.7%,–
COC(=O)C(c1ccccc1)C1CCCCN1 (configuration not stated),–,inactive
Nc1ccccc1Cl,-4.46%,–
CCCCOP(=O)(O)OCCCC,-25.5%,–
COP(N)(=S)Oc1ccccc1C(=O)OC(C)C (configuration not stated),-19.8%,–
CNC(=O)N(C)c1nc2ccccc2s1,78.9%,–
COc1ncc(F)c2nc(S(=O)(=O)Nc3c(F)cccc3F)nn12,-5.51%,–
c1cc[c]([Hg][c]2ccccc2)cc1,-19.4%,–

# Source: PubChem BioAssay (Tox21)
